Results: PubChem BioAssay (NCI)
This is part of a sample that, as a whole, favours compounds with a hit. Of some 83,000 tested, about 20% had one in any assay.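 The endpoint reported here, percent growth, reads 100 for growth as untreated, 0 for no net growth and -100 for all cells dead.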 Active and inactive are the calls of the source. The calls were made as follows: active = growth percent below 10; inactive = the rest.

Tests used:
Experiment in all cases: NCI-60 one-dose screen, 48 h (100 = growth as untreated, 0 = no growth, -100 = all killed)
Settings in all cases: 10 µM unless noted
[1] = system: HCT-15 colon
[2] = system: HT29 colon
[3] = system: SNB-75 CNS
[4] = system: SNB-19 CNS
[5] = system: U251 CNS
[6] = system: PC-3 prostate
[7] = system: SK-MEL-5 melanoma
[8] = system: UACC-62 melanoma
[9] = system: LOX IMVI melanoma
[10] = system: SK-MEL-28 melanoma
[11] = system: SK-MEL-2 melanoma
[12] = system: SN12C renal
[13] = system: UO-31 renal
[14] = system: TK-10 renal
[15] = system: ACHN renal
[16] = system: CAKI-1 renal
[17] = system: CCRF-CEM leukemia
[18] = system: MOLT-4 leukemia
[19] = system: A498 renal
[20] = system: EKVX NSCLC

Measured: growth

C[C@]1(CO)C[C@@H](O)C[C@]2(C)[C@@H]1CC[C@@]13C[C@@H]4[C@@H](C[C@H]12)[C@]4(C)C3
inactive: [1] 103% | [2] 105% | [3] 88.9% | [4] 95.7% | [5] 104% | [6] 99% | [7] 99% | [8] 94.1% | [9] 107% | [10] 103% | [11] 102% | [12] 99.1% | [13] 83.9% | [14] 103% | [15] 97.7% | [16] 89.5% | [17] 116% | [18] 108%

CCOC(=O)c1c(Cl)c2c(n1Cc1cc(OC)cc(OC)c1)-c1oncc1CCC2
active: [2] 3.92% | [3] 1.91% | [19] -13% | [17] 7.48%
inactive: [1] 21.5% | [4] 55.8% | [5] 33.2% | [6] 23.4% | [7] 17.7% | [8] 28.5% | [9] 43.7% | [10] 40.7% | [11] 44.6% | [12] 38.9% | [14] 55.1% | [15] 48.3% | [16] 31.3% | [18] 30%

Cc1cc(O)cc2c1[C@H]1CC[C@]3(C)[C@@H](O)CC[C@H]3[C@@H]1C=C2
inactive: [1] 78.7% | [2] 93.5% | [3] 76.2% | [4] 94.7% | [5] 92.5% | [6] 86.3% | [7] 83.8% | [8] 73.5% | [9] 81.3% | [10] 99.8% | [20] 105% | [12] 98.5% | [13] 98.4% | [14] 102% | [15] 96.7% | [16] 108% | [19] 118% | [17] 69.4%

COc1cc(/C=C/C(=O)CC(=O)/C=C/c2cc(Br)c(OC)c(OC)c2)cc(Br)c1OC
inactive: [1] 109% | [2] 103% | [3] 93.7% | [4] 99.8% | [5] 105% | [6] 105% | [7] 108% | [8] 101% | [9] 97.8% | [10] 106% | [20] 105% | [12] 96.6% | [13] 87.9% | [14] 109% | [15] 109% | [16] 105% | [19] 98.4% | [17] 114% | [18] 71.5%

COc1ccc(/C=C/C(=O)N2CCC(O)CC2)cc1OC1CCCC1
inactive: [1] 102% | [2] 102% | [3] 90.2% | [4] 95.7% | [5] 93% | [6] 96.5% | [7] 99.3% | [8] 97.9% | [9] 95.3% | [10] 115% | [11] 107% | [12] 95% | [13] 87.8% | [14] 102% | [15] 102% | [16] 93.1% | [17] 119% | [18] 97.6%

Brc1ccccc1Nc1ccc2nnc(-c3ccncc3)n2n1
inactive: [1] 80.6% | [2] 109% | [3] 93.9% | [4] 100% | [5] 102% | [6] 102% | [7] 104% | [8] 108% | [9] 92.5% | [10] 99% | [11] 98% | [12] 101% | [14] 114% | [15] 97% | [16] 87.1% | [19] 101% | [17] 85% | [18] 92.6%

NC(=S)N/N=C1\c2ccccc2-c2c(F)c(F)c(F)c(F)c21
active: [17] -28.1% | [18] -18%
inactive: [1] 62.8% | [2] 52.8% | [3] 95.7% | [4] 89% | [5] 63.9% | [6] 80.3% | [7] 102% | [8] 93.4% | [9] 86.6% | [10] 113% | [20] 87.3% | [12] 70.6% | [13] 68.9% | [14] 116% | [15] 65.7% | [16] 78.3% | [19] 105%

Cc1ccc(S(=O)(=O)N2CCc3ccc(O)c4c3C2Cc2cc(Cl)ccc2-4)cc1 (configuration not stated)
inactive: [1] 48.4% | [2] 103% | [3] 48.7% | [4] 83.9% | [5] 30.2% | [6] 65.7% | [7] 52.8% | [8] 57% | [9] 68.9% | [10] 56.6% | [20] 99.6% | [12] 91.9% | [13] 48.8% | [14] 69.1% | [15] 57.1% | [16] 56.1% | [19] 47.5% | [17] 94% | [18] 74.4%

O=C(c1cnn2c1NC(c1ccc(F)cc1)C2)N1CCCCC1 (configuration not stated)
inactive: [1] 102% | [2] 103% | [3] 84.8% | [4] 100% | [5] 97.1% | [6] 96.9% | [7] 97.8% | [8] 101% | [9] 103% | [10] 103% | [11] 104% | [12] 104% | [13] 89.8% | [14] 105% | [15] 102% | [16] 93.4% | [17] 105% | [18] 108%

COc1ncnc2c1ncn2C/C(Br)=C(\Br)CCl
inactive: [1] 31.6% | [3] 46.6% | [4] 89.9% | [6] 46.4% | [7] 53.7% | [8] 57.3% | [10] 77.4% | [20] 114% | [12] 10.8% | [14] 51.3% | [15] 14.9% | [16] 96.2% | [19] 94.8% | [18] 18.9%
active: [2] -56.8% | [5] -71.8% | [9] -87.2% | [13] -56.8% | [17] -38.7%

COc1cc(/C=N/NC(=O)c2cnn3c2NC(c2ccccc2)C3)cc(OC)c1OC (configuration not stated)
inactive: [1] 37.7% | [2] 20.5% | [3] 52.4% | [4] 66.2% | [5] 66.9% | [6] 56.2% | [7] 50.4% | [8] 57.4% | [9] 61.3% | [10] 70.4% | [11] 47.6% | [12] 87.4% | [13] 68.9% | [14] 85.7% | [15] 80.2% | [16] 42.1% | [17] 79.7% | [18] 80.5%

O=C1N/C(=C\c2ccccc2)c2ncccc21
inactive: [1] 101% | [2] 113% | [3] 91.8% | [4] 104% | [5] 104% | [6] 102% | [7] 105% | [8] 102% | [9] 99.2% | [10] 119% | [20] 93.1% | [12] 100% | [13] 69% | [14] 121% | [15] 103% | [16] 93.6% | [19] 123% | [17] 97.7% | [18] 80.7%

OC[C@@H](O)[C@@H](O)CO
inactive: [1] 102% | [2] 106% | [3] 100% | [4] 98.3% | [5] 98.7% | [6] 97.2% | [7] 104% | [8] 98.3% | [9] 91.3% | [10] 112% | [20] 107% | [12] 99.6% | [13] 80.5% | [14] 111% | [15] 103% | [16] 93.9% | [19] 101% | [17] 100%

Cc1cc(C)c(S(=O)O)c(C)c1
inactive: [1] 111% | [2] 100% | [3] 86.6% | [4] 102% | [5] 105% | [6] 94.6% | [7] 105% | [8] 102% | [9] 93.9% | [10] 113% | [20] 105% | [12] 108% | [13] 110% | [14] 104% | [15] 103% | [16] 99% | [19] 92.7% | [17] 94% | [18] 109%

CN1CCN(C(=O)OCCOCCOC(=O)N2CCN(C)CC2)CC1
active: [17] 8.24%
inactive: [1] 96.3% | [2] 101% | [3] 80.8% | [4] 104% | [5] 103% | [6] 90.1% | [7] 104% | [8] 102% | [9] 90.9% | [10] 105% | [20] 100% | [12] 99.9% | [13] 95.8% | [14] 94.5% | [15] 97% | [16] 131% | [19] 93% | [18] 52.7%

O=C(O)C[C@H](O)C[C@H](O)/C=C/c1c(C2CC2)nc2ccccc2c1-c1ccc(F)cc1
inactive: [1] 46.5% | [2] 107% | [3] 103% | [4] 74.9% | [5] 42.8% | [6] 26.9% | [7] 67.6% | [8] 19.5% | [9] 34.5% | [10] 113% | [20] 93.6% | [12] 30.3% | [14] 111% | [15] 39.7% | [16] 26.1% | [18] 110%
active: [19] -28.9%

O=C1/C(=C/c2ccccc2F)CNC/C1=C\c1ccccc1F
inactive: [3] 32.5% | [20] 22.4%
active: [1] -0.826% | [2] -35.4% | [4] 3.94% | [5] -85.3% | [6] 4.63% | [7] -88.4% | [8] -58.3% | [9] -83.5% | [10] -91.1% | [12] -51.1% | [14] -4.87% | [15] -48.9% | [16] -52.5% | [19] -38.8% | [17] -36.3% | [18] -32.5%
